This is one part of a sample in which the strongest signals are shown more often than they occur.
Assays:
Experiment in all cases: glycan array binding signal (z-score within array); higher = stronger binding
Conditions in all cases: glycan notation: IUPAC condensed, linker removed
[1] = target: Fuc(a1-2)Gal(b1-3)[Fuc(a1-4)]GlcNAc(b1-2)Man(a1-3)[Fuc(a1-2)Gal(b1-3)[Fuc(a1-4)]GlcNAc(b1-2)Man(a1-6)]Man(b1-4)GlcNAc(b1-4)[Fuc(a1-6)]GlcNAc(b1-4)[Fuc(a1-6)]GlcNAc
Outline: (§1)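 From the Consortium for Functional Glycomics database, 3228 arrays were curated, keeping only those whose protein sequence was available. Binding is given as a within-array Z-score averaged across arrays sharing a protein sequence and across linkers. Negative Z-scores can be read as non-binding.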

[2] = target: Fuc(a1-2)Gal(b1-4)[Fuc(a1-3)]GlcNAc(b1-2)Man(a1-3)[Fuc(a1-2)Gal(b1-4)[Fuc(a1-3)]GlcNAc(b1-2)Man(a1-6)]Man(b1-4)GlcNAc(b1-4)[Fuc(a1-6)]GlcNAc
Outline: as §1

[3] = target: Fuc(a1-2)[Gal(a1-3)]Gal(b1-3)GlcNAc
Outline: as §1

[4] = target: Fuc(a1-2)[GalNAc(a1-3)]Gal(b1-4)GlcNAc
Outline: as §1

[5] = target: Fuc(a1-3)[Gal(b1-4)]GlcNAc(b1-2)Man(a1-3)[Fuc(a1-3)[Gal(b1-4)]GlcNAc(b1-2)Man(a1-6)]Man(b1-4)GlcNAc(b1-4)GlcNAc
Outline: as §1

Gal(a1-3)Gal(b1-3)GlcNAc = target: Gal(a1-3)Gal(b1-3)GlcNAc
Outline: as §1

[6] = target: Gal(a1-3)Gal(b1-4)GlcNAc(b1-2)Man
Outline: as §1

Gal(a1-4)Gal(b1-4)GlcNAc = target: Gal(a1-4)Gal(b1-4)GlcNAc
Outline: as §1

Gal(a1-4)GlcNAc = target: Gal(a1-4)GlcNAc
Outline: as §1

Gal(b1-2)Gal = target: Gal(b1-2)Gal
Outline: as §1

Gal(b1-3)Gal = target: Gal(b1-3)Gal
Outline: as §1

Gal(b1-3)Gal(b1-4)GlcNAc = target: Gal(b1-3)Gal(b1-4)GlcNAc
Outline: as §1

[7] = target: Gal(b1-3)GlcNAc(a1-6)Gal(b1-4)GlcNAc
Outline: as §1

[8] = target: Gal(b1-3)GlcNAc(b1-2)Man(a1-3)[Gal(b1-3)GlcNAc(b1-2)Man(a1-6)]Man(b1-4)GlcNAc(b1-4)[Fuc(a1-6)]GlcNAc
Outline: as §1

[9] = target: Gal(b1-3)GlcNAc(b1-6)Gal(b1-4)GlcNAc
Outline: as §1

[10] = target: Gal(b1-4)GlcNAc(b1-2)Man(a1-6)Man(b1-4)GlcNAc(b1-4)GlcNAc
Outline: as §1

[11] = target: Gal(b1-4)GlcNAc(b1-2)[Gal(b1-4)GlcNAc(b1-4)]Man(a1-3)[Gal(b1-4)GlcNAc(b1-2)Man(a1-6)]Man(b1-4)GlcNAc(b1-4)GlcNAc
Outline: as §1

[12] = target: Gal(b1-4)GlcNAc(b1-2)[Gal(b1-4)GlcNAc(b1-6)]Man(a1-6)[Gal(b1-4)GlcNAc(b1-2)Man(a1-3)]Man(b1-4)GlcNAc(b1-4)[Fuc(a1-6)]GlcNAc
Outline: as §1

[13] = target: Gal(b1-4)GlcNAc(b1-3)Gal(b1-3)GlcNAc
Outline: as §1

[14] = target: Gal(b1-4)GlcNAc(b1-3)Gal(b1-4)GlcNAc(b1-2)Man(a1-3)[Gal(b1-4)GlcNAc(b1-3)Gal(b1-4)GlcNAc(b1-2)Man(a1-6)]Man(b1-4)GlcNAc(b1-4)[Fuc(a1-6)]GlcNAc
Outline: as §1

[15] = target: Gal(b1-4)GlcNAc(b1-3)Gal(b1-4)GlcNAc(b1-3)Gal(b1-4)GlcNAc(b1-3)Gal(b1-4)GlcNAc(b1-2)Man(a1-3)[Gal(b1-4)GlcNAc(b1-3)Gal(b1-4)GlcNAc(b1-3)Gal(b1-4)GlcNAc(b1-3)Gal(b1-4)GlcNAc(b1-2)Man(a1-6)]Man(b1-4)GlcNAc(b1-4)[Fuc(a1-6)]GlcNAc
Outline: as §1

[16] = target: Gal(b1-4)GlcNAc(b1-3)Gal(b1-4)GlcNAc(b1-3)Gal(b1-4)GlcNAc(b1-3)Gal(b1-4)GlcNAc(b1-3)Gal(b1-4)GlcNAc(b1-2)Man(a1-3)[Gal(b1-4)GlcNAc(b1-3)Gal(b1-4)GlcNAc(b1-3)Gal(b1-4)GlcNAc(b1-3)Gal(b1-4)GlcNAc(b1-3)Gal(b1-4)GlcNAc(b1-2)Man(a1-6)]Man(b1-4)GlcNAc(b1-4)GlcNAc
Outline: as §1

Gal3S(b1-3)GalNAc = target: Gal3S(b1-3)GalNAc
Outline: as §1

Gal3S(b1-4)Glc = target: Gal3S(b1-4)Glc
Outline: as §1

Gal3S(b1-4)Glc6S = target: Gal3S(b1-4)Glc6S
Outline: as §1

Gal3S6S(b1-4)GlcNAc = target: Gal3S6S(b1-4)GlcNAc
Outline: as §1

Glc(a1-4)Glc = target: Glc(a1-4)Glc
Outline: as §1

GlcNAc(b1-3)Fuc = target: GlcNAc(b1-3)Fuc
Outline: as §1

[17] = target: GlcNAc(b1-4)Gal(b1-4)GlcNAc
Outline: as §1

Kdn(a2-3)Gal(b1-4)Glc = target: Kdn(a2-3)Gal(b1-4)Glc
Outline: as §1

B1: FliD (Clostridium difficile) (protein)
chain: MSSISPVRVTGLSGNFDMEGIIEASMIRDKEKVNKAKQDQQIVKWKQEIYRDIIKESKNLYDKYLNGDSPNSITNKKAYSATRITSSDESIIVAKGSAGAEKINYQFAVSQMAEPAKVTIKLNSSDPIVQQFPPNASGASSLNIGGVNIPISEQDTTSTIVSKINSLCADNDIRASYSEMTGELIISRKQTGSSSDIDLKVIGNDSLAGQIASDNGITFTTDASGTKSAVVYGKNLEADVTDDQGRVTHISKEQNSFKIDNIDYNVNSKGSAKLVSVTDTEEATKNMKAFVDDYNALMDKVYGLVTTKKSKDYPPLTDEQKDDMTTEEIEKWEKKAKEGILRNDDELRAFVEDIQSMFFGDADTIIALRKLGISEHENYNKKGQISFNADTFSKALIDDSDKVYKALAGYSSNYDDKGMFEKLKKIVFEYSGSSASKLTKKAGMENSSSASQNVYSKQIAEQERNISRLVEKMNDKEKRLYAKYSALESLLNKYSSQMNYFSQAQGN
- glycan array binding signal (z-score) [1]: -0.156
- glycan array binding signal (z-score) [2]: -0.162
- glycan array binding signal (z-score) [3]: 1.88
- glycan array binding signal (z-score) [4]: -0.235
- glycan array binding signal (z-score) [5]: -0.161
- glycan array binding signal (z-score) (Gal(a1-3)Gal(b1-3)GlcNAc): 12.1
- glycan array binding signal (z-score) [6]: -0.211
- glycan array binding signal (z-score) (Gal(a1-4)Gal(b1-4)GlcNAc): -0.161
- glycan array binding signal (z-score) (Gal(a1-4)GlcNAc): 1.22
- glycan array binding signal (z-score) (Gal(b1-2)Gal): 1.49
- glycan array binding signal (z-score) (Gal(b1-3)Gal): -0.262
- glycan array binding signal (z-score) (Gal(b1-3)Gal(b1-4)GlcNAc): -0.236
- glycan array binding signal (z-score) [7]: -0.181
- glycan array binding signal (z-score) [8]: -0.117
- glycan array binding signal (z-score) [9]: 0.007
- glycan array binding signal (z-score) [10]: -0.233
- glycan array binding signal (z-score) [11]: -0.254
- glycan array binding signal (z-score) [12]: -0.222
- glycan array binding signal (z-score) [13]: -0.084
- glycan array binding signal (z-score) [14]: 1.44
- glycan array binding signal (z-score) [15]: 1.2
- glycan array binding signal (z-score) [16]: -0.072
- glycan array binding signal (z-score) (Gal3S(b1-3)GalNAc): 0.678
- glycan array binding signal (z-score) (Gal3S(b1-4)Glc): 3.41
- glycan array binding signal (z-score) (Gal3S(b1-4)Glc6S): 1.24
- glycan array binding signal (z-score) (Gal3S6S(b1-4)GlcNAc): -0.201
- glycan array binding signal (z-score) (Glc(a1-4)Glc): -0.054
- glycan array binding signal (z-score) (GlcNAc(b1-3)Fuc): -0.089
- glycan array binding signal (z-score) [17]: -0.232
- glycan array binding signal (z-score) (Kdn(a2-3)Gal(b1-4)Glc): -0.172

Source: the supplement of paper PMC8728848
